Hits are enriched below; roughly 2.3% of the tested compounds scored in any of these assays.
MCL1-BIM inh: inhibitors of human MCL1 binding to BIM-BH3 peptide | AID 2057 | GST-MCL1 / FITC-Bim-BH3 fluorescence polarization | inhibition, % at 10.9 µM | Q07820 | 320,000 compounds, 0.68% hits;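 active means inhibition above the mean inhibition of all tested compounds plus 3 SD, set per campaign, cut at about 40% in these data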;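 further: 0% = DMSO wells and 100% = unlabeled Bim-BH3 peptide control; higher means more loss of mP so more displacement of Bim peptide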
GLD-1 TGE inh: GLD-1-TGE RNA interaction inhibition (C. elegans); Q17339; purified GLD-1 + fluorescein TGE RNA, fluorescence polarization; inhibition, % at 5.96 µM; 320,000 compounds, 0.44% hits; AID 2280;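 active means percent inhibition above a per-plate cutoff, the plate mean of test compounds plus 3 SD, cut at about 30% in these data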;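 further: 0% = DMSO wells with GLD-1 and probe and 100% = wells lacking GLD-1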
Target sequence (Q17339 whole entry, looked up): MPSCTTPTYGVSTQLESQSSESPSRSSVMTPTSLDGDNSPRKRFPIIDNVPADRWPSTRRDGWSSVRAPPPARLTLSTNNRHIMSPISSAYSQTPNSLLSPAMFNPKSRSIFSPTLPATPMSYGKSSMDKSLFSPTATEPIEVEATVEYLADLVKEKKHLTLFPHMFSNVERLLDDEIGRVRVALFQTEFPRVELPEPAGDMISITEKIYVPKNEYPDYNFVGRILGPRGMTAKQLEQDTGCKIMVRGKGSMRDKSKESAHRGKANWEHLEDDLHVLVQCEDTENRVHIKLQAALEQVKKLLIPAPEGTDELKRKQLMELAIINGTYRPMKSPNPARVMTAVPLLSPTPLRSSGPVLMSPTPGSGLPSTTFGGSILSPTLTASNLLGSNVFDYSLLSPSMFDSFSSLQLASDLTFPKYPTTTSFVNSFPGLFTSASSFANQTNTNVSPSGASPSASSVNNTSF
Bcl-xL primary: Bcl-xL (human) inhibition; inhibition, % at 10.9 µM; GST-Bcl-xL / FITC-Bim BH3 peptide fluorescence polarization; 320,000 compounds, 0.7% hits; Q07817;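 active means inhibition above the mean of all tested compounds plus 3 SD, cutoff set per campaign, cut at about 30% in these data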;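 further: 0% = DMSO wells and 100% = unlabeled Bim-BH3 peptide competitor; inhibitors lower millipolarization by displacing the labeled peptide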
Mcl-1 Bim block: disrupts Bim peptide binding to human Mcl-1. Q07820. Bead-based flow cytometry, Bim peptide-Mcl-1 binding. inhibition, % at 10 µM. 190,000 compounds, 0.1% hits; in the data active means inhibition above about 40%;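 further: 0% = no compound tracer wells and 100% = peptide blocker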
Mcl1 Bid PPI: disrupts binding of human Mcl-1 to Bid peptide; inhibition, % at 21.7 µM; 220,000 compounds, 0.97% hits; Q07820; AID 1021; TR-FRET Mcl-1/Bid-Dy647 peptide binding, 1536-well;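 active means compounds that cut the binding signal by more than half at the single screening dose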;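 further: His-tagged Mcl-1 with europium anti-His antibody binding Bid BH3 peptide; 0% = Mcl-1 plus peptide wells and 100% = peptide-only wells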
Mcl1-Noxa inh: Mcl-1/Noxa interaction inhibition; 220,000 compounds, 1.5% hits; Q07820; TR-FRET Mcl-1/Noxa peptide binding, 2 h; inhibition, % at 21.7 µM;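 active means compounds that cut the protein-peptide binding signal by more than 50% relative to plate controls in a single-dose test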;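 further: His-tagged Mcl-1 with rhodamine Noxa BH3 peptide and terbium anti-His antibody; 0% = Mcl-1 plus Noxa peptide wells and 100% = peptide-only wells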
GLD-1 TGE cf: confirmation of C. elegans GLD-1 TGE RNA binding inhibitors | shares compounds with GLD-1 TGE inh | GLD-1/FL-TGE RNA fluorescence polarization, biochemical | inhibition, % at 5.96 µM | 550 compounds, 10% hits | AID 2459;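 active means average inhibition across triplicates above the hit cutoff set in the primary screen, cut at about 32% in these data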;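 further: 0% = GLD-1 with RNA probe and DMSO and 100% = wells lacking GLD-1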
An asterisk follows results filed as active.

What do the screens show for `COC(=O)c1ccc(NC(=O)CSc2nnc(-c3ccccc3Br)n2-c2ccccc2)cc1`?
MCL1-BIM inh: -5.2; GLD-1 TGE inh: 46.2*; Bcl-xL primary: 1.3; GLD-1 TGE cf: -5.2

How did CCNC(=O)CC1SC(=Nc2ccc(C)c([N+](=O)[O-])c2)N(C)C1=O (configuration not stated) do in these assays?
MCL1-BIM inh: -0.5; GLD-1 TGE inh: 31.2*; Bcl-xL primary: 5.5; GLD-1 TGE cf: 0.6

How did COc1ccc(C(=O)Nc2ccccc2C(=O)N2CCOCC2)cc1 do in these assays?
MCL1-BIM inh: -7.4; GLD-1 TGE inh: -9.2; Bcl-xL primary: -3.3

How did CCC(C)N1CCN(S(=O)(=O)Cc2ccccc2)CC1 (configuration not stated) do in these assays?
MCL1-BIM inh: 1.9; GLD-1 TGE inh: 2.9; Bcl-xL primary: 0.1

How did CCOC(=O)CSc1nnc(Cc2cc(=O)[nH]c(=O)[nH]2)n1-c1ccc(Cl)cc1 do in these assays?
MCL1-BIM inh: 26.1; GLD-1 TGE inh: 38.0*; Bcl-xL primary: 20.7; Mcl-1 Bim block: 0.0; Mcl1 Bid PPI: -14.1; Mcl1-Noxa inh: 20.9; GLD-1 TGE cf: 6.9

Results for OCC1=C[C@@H](O)[C@@H]2C=CO[C@@H](O[C@@H]3O[C@H](CO)[C@@H](O)[C@H](O)[C@H]3O)[C@H]12 ?
GLD-1 TGE inh: 5.1

Results for CCCCC1=CC2=C(c3ccco3)C(=O)C(C)(OC(=O)c3ccc(OC)cc3)C(=O)C2=CN1C1CC1 (configuration not stated) ?
MCL1-BIM inh: 40.0*; GLD-1 TGE inh: 32.4*; Bcl-xL primary: 41.2*; Mcl1 Bid PPI: -143.5; Mcl1-Noxa inh: 2.4; GLD-1 TGE cf: 12.2

How did O=C1COc2ccc(C(=O)COC(=O)CCSc3ccccc3)cc2N1 do in these assays?
MCL1-BIM inh: -10.0; GLD-1 TGE inh: 59.0*; Bcl-xL primary: -19.4; Mcl1 Bid PPI: -57.4; Mcl1-Noxa inh: 13.8; GLD-1 TGE cf: -9.3

How did COC(=O)c1ccccc1S(=O)(=O)NNC(=O)Nc1ccccc1 do in these assays?
MCL1-BIM inh: 5.9; GLD-1 TGE inh: -3.3; Bcl-xL primary: 5.1

Results for CC(=O)Nc1c2c3c(cccc3n(C)c1=O)C(=O)c1ccccc1-2 ?
MCL1-BIM inh: 49.9*; GLD-1 TGE inh: 32.0*; Bcl-xL primary: 47.1*; Mcl-1 Bim block: 0.0; Mcl1 Bid PPI: -15.5; Mcl1-Noxa inh: 9.5; GLD-1 TGE cf: 8.2

What do the screens show for `Nc1cccc2c1C(=O)N(C(=O)c1cccc(S(=O)(=O)N3CCCCCC3)c1)C2=O`?
MCL1-BIM inh: 30.9; GLD-1 TGE inh: 37.7*; Bcl-xL primary: 27.7; Mcl-1 Bim block: -1.0; Mcl1 Bid PPI: -14.7; Mcl1-Noxa inh: 6.2; GLD-1 TGE cf: 15.3

What do the screens show for `Cc1cc(OCC(=O)NCCc2cccc(F)c2)c2c(C)cc(=O)oc2c1`?
MCL1-BIM inh: 0.6; GLD-1 TGE inh: -7.9; Bcl-xL primary: 4.0

What do the screens show for `CN(C)S(=O)(=O)c1ccc(NC(=O)CCNC(=O)c2ccco2)cc1`?
MCL1-BIM inh: -8.5; GLD-1 TGE inh: 4.9; Bcl-xL primary: 0.9

What do the screens show for `Cc1cc2ccccc2n1CCNC(=O)c1ccc(Br)o1`?
MCL1-BIM inh: 48.0*; GLD-1 TGE inh: 36.4*; Bcl-xL primary: 34.2*; Mcl-1 Bim block: 2.0; Mcl1 Bid PPI: -13.5; Mcl1-Noxa inh: 4.6; GLD-1 TGE cf: 10.8

How did COc1ccccc1NC(=O)c1ccccc1NS(C)(=O)=O do in these assays?
MCL1-BIM inh: 8.0; GLD-1 TGE inh: 0.2; Bcl-xL primary: -0.5; Mcl-1 Bim block: 0.0; Mcl1 Bid PPI: -2.5; Mcl1-Noxa inh: 4.9

Results for Cc1ccc(S(=O)(=O)N2CCOCC2)cc1C(=O)N1C(=O)c2cccc(N)c2C1=O ?
MCL1-BIM inh: 31.7; GLD-1 TGE inh: 31.8*; Bcl-xL primary: 30.4*; Mcl-1 Bim block: -1.0; Mcl1 Bid PPI: 97.2*; Mcl1-Noxa inh: 17.0; GLD-1 TGE cf: 18.4

Results for N#CCCn1cc(C=O)c(-c2cccs2)n1 ?
MCL1-BIM inh: -5.6; GLD-1 TGE inh: 69.3*; Bcl-xL primary: -3.0; Mcl-1 Bim block: 32.0; Mcl1 Bid PPI: -15.3; Mcl1-Noxa inh: -7.3; GLD-1 TGE cf: 3.6

Assay outcomes as filed in PubChem BioAssay.
